Bioassay records deposited in PubChem BioAssay by National Center for Advancing Translational Sciences (NCATS).
An excerpt weighted towards active compounds, which were near 12% of everything screened.
G9a block = G9a (human) methyltransferase inhibition. G9a H3K9 monomethylation, AlphaScreen, 2 h. Potency, µM (doses to about 102 µM), for the others: at the highest dose activity, negative = inhibition, usual class: inhibitors. AID 504332. Q96KQ7. 350,000 compounds, 8.8% hits; further: on the % scale 0 is the no-effect control and ±100 the full control effect; nearly all actives have a fitted effect of over 75% in size
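Readings reflect AlphaScreen signal from monomethyl-H3K9 antibody detection. HMT at 20 nM; substrate b-H3K9 500 nM; cofactor SAM 20 uM; 2 h RT reaction; compounds tested as titrations in qHTS with 15 min preincubation.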
BAZ2B block = inhibitors of human BAZ2B bromodomain; Q9UIF8; Potency, µM (top dose mostly 114 µM), for inactives: at the top dose activity change, negative = inhibition, hits mostly inhibitors; AlphaScreen BAZ2B-H3K14Ac peptide displacement; 360,000 compounds, 4.4% hits; further: on the % scale 0 is the no-effect control and ±100 the full control effect; nearly all actives have a fitted effect of over 60% in size
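AlphaScreen luminescence quantifies BAZ2B engagement of H3K14Ac peptide; the protein and biotinylated peptide are both at 50 nM final, buffer PBS pH 7.4 with 0.01% Tween-20, all steps at room temperature.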
TDP1 block = TDP1 (human) enzyme inhibition | Potency, µM (highest dose often 130 µM), inactives show top-dose activity change, negative = inhibition, most hits filed as inhibitors | Q9NUW8 | 350,000 compounds, 0.28% hits | AID 485290 | recombinant TDP1, AlphaScreen DNA substrate cleavage; further: on the % scale 0 is the no-effect control and ±100 the full control effect; nearly all actives have a fitted effect of over 40% in size
Target sequence (Q9NUW8 whole entry, looked up): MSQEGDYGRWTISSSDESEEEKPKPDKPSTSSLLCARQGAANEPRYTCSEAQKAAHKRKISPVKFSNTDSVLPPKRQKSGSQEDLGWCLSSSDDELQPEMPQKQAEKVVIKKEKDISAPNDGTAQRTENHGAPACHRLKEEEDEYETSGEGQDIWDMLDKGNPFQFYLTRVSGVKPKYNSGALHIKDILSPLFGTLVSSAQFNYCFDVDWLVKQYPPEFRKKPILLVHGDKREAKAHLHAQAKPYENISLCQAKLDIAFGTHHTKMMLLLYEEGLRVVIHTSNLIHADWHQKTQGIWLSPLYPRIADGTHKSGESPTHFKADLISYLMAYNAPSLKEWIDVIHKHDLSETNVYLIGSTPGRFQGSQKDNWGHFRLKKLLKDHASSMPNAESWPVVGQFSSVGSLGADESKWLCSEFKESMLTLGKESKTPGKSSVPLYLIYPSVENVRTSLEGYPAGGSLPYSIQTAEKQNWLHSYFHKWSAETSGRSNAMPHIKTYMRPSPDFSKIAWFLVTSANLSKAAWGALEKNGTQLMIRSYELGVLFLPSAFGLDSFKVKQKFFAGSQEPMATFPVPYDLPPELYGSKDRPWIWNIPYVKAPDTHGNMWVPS
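E. coli-derived human Tdp1, 1 nM final. Cpd preinc 15 min RT; substrate 15 nM final, 5 min RT; AS bead mix 10 ug/ml final, 10 min RT. Signal loss = tyrosine-FITC cleavage. No-enzyme wells = max signal.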
JMJD2A Tudor inh = blocks the human JMJD2A Tudor domain. O75164. AlphaScreen JMJD2A-Tudor / H3K4me3 peptide binding. Potency, µM (series often up to 114 µM), without a hit: top-dose activity change, negative = inhibition, usual class: inhibitors. 390,000 compounds, 4.4% hits. AID 504339; further: on the % scale 0 is the no-effect control and ±100 the full control effect; nearly all actives have a fitted effect of over 50% in size
Sfp inh = inhibitors of Bacillus subtilis Sfp phosphopantetheinyl transferase; Q9F4F7; Biochemical Sfp PPTase activity, qHTS; Potency, µM, for inactives: largest response in the series, negative = inhibition, actives largely listed as inhibitors; 310,000 compounds, 3.5% hits;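 further: the enzyme is Sfp with the accession as filed and its product quenches rhodamine fluorescence; 0% = enzyme reaction without inhibitor and -100% = no enzyme wells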
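With Hepes-Na pH 7.6 buffer containing 10 mM MgCl2, Sfp (15 nM) modified BHQ-2-YbbR (12.5 uM) using rhodamine-CoA (5 uM). Two reads 30 minutes apart at 525/598 nm yielded each well's rate.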
HP1b binding inh = inhibitors of HP1-beta chromodomain binding to methylated histone tails. P83916. AlphaScreen HP1-beta / biotin-H3K9me3 peptide binding. Potency, µM (doses to about 114 µM), without a hit: at the top dose activity change, negative = inhibition, usual class: inhibitors. 390,000 compounds, 0.56% hits. AID 540317; further: nearly all actives have a fitted effect of over 70% in size
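AlphaScreen: HP1-beta (50 nM) preformed 30 min with biotin-H3(1-18)K9me3 peptide (50 nM) in PBS pH 7.4, 0.01% Tween-20. Compound added for 30 min at RT, then streptavidin donor/nickel chelate acceptor beads (10 ug/mL) for 30 min.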
* marks the source's active call; other numbers are inactive results; ? = inconclusive; / = not tested or not shown; ! = a repeat was not active; [ ] = dose if it differs, or a comment. The call rests on the fitted dose curve; in most records, active means well fitted curve in the direction sought with a large enough effect; inconclusive means small, poorly fitted or top-dose-only effect, or another doubt; inactive means no such curve, though single readings can be large; an effect the other way counts as inactive or inconclusive. Potency means the concentration at half of the fitted maximal effect.

SMILES	G9a block	BAZ2B block	TDP1 block	JMJD2A Tudor inh	Sfp inh	HP1b binding inh
CC(C)(C)c1cc(O)ccc1O	4.5µM*	/	6%	/	40µM*	/
CC(C)[C@H](NC(=O)[C@H](CC(=O)O)NC(=O)[C@H](Cc1ccccc1)NC(=O)[C@@H](C)NC(=O)[C@@H](N)Cc1ccc(O)cc1)C(=O)N[C@H](C(=O)NCC(N)=O)C(C)C	/	/	6%	/	-14%	/
N#CCBr	/	/	8%	/	/	/
N#CC(C#N)=NNc1ccc(OC(F)(F)F)cc1	10µM*	/	22%	/	?	/
Cc1cccn2c(=O)c(/C=C(\C#N)c3nc4ccccc4s3)c(Oc3ccc(F)cc3)nc12	-25%[59 µM]	-2%	-8%	-9%	/	47%
C[n+]1ccc(-c2ccncc2)cc1	16µM*	-4%	1%	40µM*	-6%	24%
Cc1cc(C=C2C(=O)N(C)C(=S)N(C)C2=O)c(C)n1-c1cccnc1	8.9µM*	45µM*	1%	-31%	-2%	-13%
CN1C(=O)/C(=C\c2ccc(Br)s2)C(=O)NC1=S	7.1µM*	?	2%	20µM*	40µM*	8%
Cc1ccc2c(c1Cl)NC(C(=O)O)C1CC(Sc3ccccc3[N+](=O)[O-])C(Cl)C21 (stereo unspecified)	/	14µM*	2%	56µM*	?	?
CC(C)C1C(=O)N2CCC[C@H]2[C@]2(O)O[C@](NC(=O)[C@@H]3C=C4c5cccc6[nH]cc(c56)C[C@H]4N(C)C3)(C(C)C)C(=O)N12 (stereo partly specified)	-33%[59 µM]	/	12%	/	?	/
O=C1NC(=O)C(CCc2ccncc2)(CCc2ccncc2)C(=O)N1CCc1ccccc1	/	-5%	/	-11%	-8%	5%
COc1cc(OC)c(OC)cc1CNCCc1cccc(F)c1	-15%	56µM*	/	7.9µM*	14%	?
COc1ccc(CNCCc2c(C)[nH]c3ccc(OC(F)(F)F)cc23)c(OC)c1	45µM*	56µM*	/	18µM*	?	?
CN1CCc2nc(N)c(C#N)c(-c3ccccc3)c2C1	-18%[59 µM]	-7%	0%	-6%	-8%	6%
CCOc1ccccc1NC(=O)CCn1cccc1	?	/	2%	-17%	18%	8%
CC(C)(C)NCc1cccn1-c1sc2c(c1C#N)CCCC2	?	56µM*	-7%	28µM*	16%	?
Cn1cnc([N+](=O)[O-])c1Sc1ccc([N+](=O)[O-])cc1	/	-8%	6%	-12%	56µM*	2%
O=C(CCN1CCCCC1)Nc1ccc(Br)cc1C(=O)c1ccccc1	1%[2.33 µM]	4%	/	-16%	8%	25%
O=C1NC(=O)N(Cc2ccccc2Cl)C(=O)/C1=C/N1CCOCC1	?	-2%	-2%	-13%	10µM*	39%
CCCCn1c(=O)c(C(=O)Nc2ccccc2N)c(O)c2ccccc21	/	50µM*	2%	2%	-6%	46%
Cc1cc(C)c(N)cc1C	-1%[0.501 µM]	-8%	2%	-23%	/	52%
O=C(O)Cc1cnc[nH]1	9.5µM*!	/	3%[56.1 µM]	7.1µM*	50µM*	20%
Cc1ccc(N2C(=O)NC(=O)C3(Cc4ccccc4N4CCN(c5ccccc5)CC43)C2=O)cc1 (stereo unspecified)	7.1µM*	-32%	8%	-33%	-12%	14%
